Test results: PubChem BioAssay (EPA / NIEHS)
Inconclusive results are not listed. Calls of active or inactive are those of the source. The calls were made as follows: active = hit-call score of the fitted dose curve at least 0.9, where 1 is the maximum; inconclusive = response in the unintended direction; inactive = score below 0.9.

Assay: ATG_GAL4_TRANS: Attagene TRANS-FACTORIAL HepG2 Assay for GAL4 (Internal Marker) (AID 2282976)
Conditions: HepG2 Attagene TRANS GAL4 internal marker reporter
Protocol: ATG_TRANS is a cell-based, multiplexed-readout assay that uses HepG2, a human liver cell line, with measurements taken at 24 hours after chemical dosing in a 24-well plate.ATG_GAL4_TRANS is one of 30 assay component(s) measured or calculated from the ATG_TRANS assay. It is designed to make measurements of mRNA induction, a form of inducible reporter, as detected with fluorescence intensity signals by Reverse transcription polymerase chain reaction (RT-PCR) and Capillary electrophoresis technology.Data from the assay component ATG_GAL4_TRANS was analyzed into 1 assay endpoint. This assay endpoint, ATG_GAL4_TRANS, was analyzed in the positive analysis fitting direction relative to DMSO as the negative control and baseline of activity. Using a type of inducible reporter, measures of mRNA for gain-of-signal activity can be used to understand the background control at the transcription factor-level as they relate to the gene . Furthermore, this assay endpoint can be referred to as a secondary readout, because this assay has produced multiple assay endpoints where this one serves a background control function. To generalize the intended target to other relatable targets, this assay endpoint is annotated to the background measurement intended target family, where the subfamily is baseline control.
Human liver HepG2 cells are transiently transfected with multiple reporter transcription units (MRTUs) in 6-well plates using FuGene 6 reagent (Roche; 3 ml FuGene/1 mg DNA). The MRTU constructs are regulated by a cis-regulating element (promoter). […] A major difference between the CIS and TRANS system is that in CIS activities of endogenous TFs are measured, whereas the TRANS assay evaluates changes in activities of exogenous, chimeric NR-Gal4 proteins. […] At the end of 24 hour incubation, total RNA was isolated using TriZol reagent (Invitrogen). The isolated RNA is then reverse-transcribed using oligo(dT) primer and Mo-MLV reverse transcriptase (Invitrogen) with DNAse I (Ambion) treatment for 30 min. The one-tenth of the produced cDNA was amplified by PCR using Taq DNA polymerase (Invitrogen) and two reporter sequence-specific primers. The PCR products were fluorescently labeled by primer extension with 6-arboxyfluorescein (6-FAM) 5'-labeled reporter sequence-specific primer (2 min at 95 C, 20 s at 68 C and 10 min at 72 C) and these products were digested with 5U of HpaI (New England Biolabs) for 2h at 37 C. The fragments were purified using Qiaquick PCR columns (Qiagen), analyzed on an ABI 3130xL genetic analyzer (Applied Biosystems) with peak positions identified by using a set of X-rhodamine (ROX)-labeled MapMarker1000 molecular weight standards (BioVentures). The raw capillary electrophoresis data was processed using Attagraph software (Attagene).

outcome, inactive:
Cc1cc(S(=O)(=O)O)ccc1N=Nc1c(O)ccc2ccccc12, CCOC(=O)CN, CCOCCOCCOCC, COS(=O)(=O)O, C=CCCCCCCCCCC, C=Cc1ccc(C)cc1, COc1ccc(N)c([N+](=O)[O-])c1, CCOC(=O)c1ccc(N)cc1, CC[N+](C)(CC)CC, O=c1[nH]c(=O)c2cn[nH]c2[nH]1, NCc1ccco1, FC(F)(F)COCC(F)(F)F, CC1CC(O)CC(C)(C)C1 (stereo not given), C[Si](C)(C)O[Si](C)(C)C, CCOC(=O)CCc1ccccc1, ON=C1CCCCC1, CCCCCCCCc1ccc(S(=O)(=O)O)cc1, COCCOCCOCCO, CCCCCCCCCCCCCCCC(=O)OC/C=C(C)/C=C/C=C(C)/C=C/C1=C(C)CCCC1(C)C, Nc1c(Cl)cc(Cl)cc1[N+](=O)[O-], Nc1ccc(N)c2c1C(=O)c1ccccc1C2=O, CCCCC(CC)C(=O)OC(C)C (stereo not given), CN(C)CCOc1ccc(/C(=C(/CCCl)c2ccccc2)c2ccccc2)cc1, C=COCCOCCOC=C, O=C(O)c1cc(C(=O)O)cc([N+](=O)[O-])c1, CC(=O)CC(=O)Nc1ccc(C)cc1C, CC(C)(C)CC(C)(C)c1ccc(OCCOCC[N+](C)(C)Cc2ccccc2)cc1, CC(=O)C1(C)CC2=C(CCCC2(C)C)CC1C (stereo not given), COc1cc(Cl)c(OC)cc1N, CCCC(C)C(O)CC (stereo not given), OCc1cccc(Oc2ccccc2)c1, CC1(C)COCN1, C[C@@H]1CCN(C(=O)[C@H](CCCN=C(N)N)NS(=O)(=O)c2cccc3c2NC[C@H](C)C3)[C@@H](C(=O)O)C1, CC(C)CCCCCCc1ccc(OCCOCCO)cc1, COC(=O)c1cccnc1, CC(C)C[C@H](NC(=O)OCC1c2ccccc2-c2ccccc21)C(=O)O, C=Cc1ccc(C(C)(C)C)cc1, CCCCCCC(C)(C)S, CCCCSCCCC, CN(c1nccc(=O)[nH]1)C1CCN(c2nc3ccccc3n2Cc2ccc(F)cc2)CC1
